Rows were chosen to be rich in hits. Some 7.2% of all compounds tested hit in one or more screens of this group.
AHR activator: activators of human aryl hydrocarbon receptor; AHR-responsive luciferase reporter cells, luminescence; AID 2796; activation, % at 5 µM; 320,000 compounds, 2.5% hits; in the data active means activation above about 47%;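 further: 0% = vehicle wells and 100% = reference agonist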
Target sequence (P35869 whole entry, looked up): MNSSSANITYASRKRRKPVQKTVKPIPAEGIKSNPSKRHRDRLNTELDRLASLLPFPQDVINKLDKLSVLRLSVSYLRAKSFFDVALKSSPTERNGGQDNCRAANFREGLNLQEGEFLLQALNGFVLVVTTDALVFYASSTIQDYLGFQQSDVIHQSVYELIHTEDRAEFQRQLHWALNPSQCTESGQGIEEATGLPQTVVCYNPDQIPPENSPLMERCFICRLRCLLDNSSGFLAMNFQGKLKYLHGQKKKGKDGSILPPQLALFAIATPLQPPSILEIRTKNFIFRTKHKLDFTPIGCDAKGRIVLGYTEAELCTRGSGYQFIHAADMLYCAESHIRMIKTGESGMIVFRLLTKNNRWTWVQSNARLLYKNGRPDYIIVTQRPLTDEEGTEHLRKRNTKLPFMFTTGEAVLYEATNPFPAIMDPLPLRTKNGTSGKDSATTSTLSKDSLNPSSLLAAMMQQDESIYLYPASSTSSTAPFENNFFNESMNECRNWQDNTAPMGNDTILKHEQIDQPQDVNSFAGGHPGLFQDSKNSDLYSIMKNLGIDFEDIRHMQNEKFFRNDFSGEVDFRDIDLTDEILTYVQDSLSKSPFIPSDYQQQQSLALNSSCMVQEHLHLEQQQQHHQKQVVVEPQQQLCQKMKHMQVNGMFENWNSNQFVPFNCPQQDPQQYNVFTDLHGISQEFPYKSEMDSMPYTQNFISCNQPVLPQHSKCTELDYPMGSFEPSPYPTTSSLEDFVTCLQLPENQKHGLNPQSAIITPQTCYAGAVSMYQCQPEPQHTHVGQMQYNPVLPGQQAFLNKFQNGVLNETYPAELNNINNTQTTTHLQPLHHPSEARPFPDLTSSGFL
VLA-4 inh: inhibition in a human VLA-4 binding assay | inhibition, % (about 7 µM as worked out from the volumes in the protocol) | P13612 | VLA-4 expressing cells, ligand binding flow cytometry | 330,000 compounds, 0.2% hits; in the data active means inhibition above about 50%
ALR inh: human ALR oxidase inhibition via reduced H2O2 | P55789 | inhibition, % (test concentration not listed) | purified ALR, DTT oxidation, H2O2 HRP-luminol luminescence | 290,000 compounds, 3.8% hits | AID 485317;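 active means mean replicate inhibition above about 79%, with every replicate also reaching it, limit read from the data; inconclusive means only one of the two criteria met; inactive means mean below limit and not every replicate reaching it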
Efflux pump mplx: antifungal efflux pump inhibition, Nile Red retention. 330,000 compounds, 0.44% hits. S. cerevisiae Candida pump triplex. inhibition, % at 10 µM;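 active means plate passing quality check with inhibition over a set limit, or well fluorescence over plate mean plus 4 SD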;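 further: Nile Red retained in pooled yeast measured as flow cytometry median fluorescence; 0% = buffer negative control and 100% = Enniatin B positive control; higher means more Nile Red kept so more efflux inhibition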
SUMO Mot1 rescue: blocks SUMOylation pathway, rescuing yeast Mot1-301 growth | S. cerevisiae Mot1-301 growth rescue, ATP luminescence, 38.5C; percent above DMSO median, 100 means doubled | growth rescue, % at 18.8 µM | 320,000 compounds, 1% hits | AID 2716;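 active means every valid replicate shows activation above 250% relative to neutral control wells; inactive means the rest, any valid replicate at or below 250%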;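 further: OY570 slx delta 5 strain wells were the positive control but not used for scaling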
A1 inh: inhibitors of the anti-apoptotic protein A1, read as caspase activation; MEF A1-2A-BIM cells, Caspase-Glo 3/7 luminescence, 3 h; percent of clofoctol response, vehicle zero; 330,000 compounds, 0.066% hits; caspase activation, % (no concentration beside the values);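 active means over half of replicate activation scores above 10%, or exactly half above 10 with the replicate mean above 10; inconclusive means replicate mean below 10 yet half the replicates above 10; inactive means over half of replicates below 10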
The depositor's hits bear a star; i = inactive; ? = inconclusive; nt = no result given.

SMILES | AHR activator | VLA-4 inh | ALR inh | Efflux pump mplx | SUMO Mot1 rescue | A1 inh
CCN1CCN(C(=O)c2ccc3c(c2)N(Cc2ccc(C)cc2)CCS3)CC1 | -2 | -3 | 99* | 0 | -5 | 1
CC(C(c1cccs1)c1c(N)n(C)c(=O)n(C)c1=O)[N+](=O)[O-] (stereo not given) | 1 | -7 | nt | 0 | 10 | 0
Cc1ccc(S(=O)(=O)N2CCN(Cc3cc(C(C)(C)C)ccc3O)CC2)cc1 | 0 | 2 | -44 | 0 | i | 1
N#Cc1cccnc1Nc1cccc(Cl)c1 | 77* | -8 | -13 | 0 | -2 | 1
O=C(Nc1cccc(S(=O)(=O)N2CCCCC2)c1)c1cc([N+](=O)[O-])ccc1N1CCOCC1 | 8 | 0 | -6 | 0 | -5 | 1
COc1cccc(-c2nc(CS(=O)CC(=O)NCCCOC(C)C)c(C)o2)c1 (stereo not given) | 2 | -1 | 99* | 0 | 136 | 0
Cn1cccc1Cc1nnc(SCC(=O)NCCc2ccccc2)n1C | -1 | 3 | 59 | 0 | -5 | 0
COc1ccc(C)cc1NCc1ccc(OC)c(C)c1OC | 8 | 17 | 77* | 0 | 20 | 2
CCCCCCSc1nsc(NC(=O)CCC)n1 | -11 | 3 | -2 | 0 | -3 | -1
COc1ccc(CNn2c(C)nc3ccccc3c2=O)cc1 | 70* | -6 | -4 | 0 | -2 | 0
O=C(Nc1ccc2c(c1)OCCO2)c1cc2sccc2n1Cc1ccccc1 | 26 | 16 | -15 | 0 | 39 | 1
COc1cccc2sc(NNC(=O)COc3ccccc3)nc12 | 51* | -5 | nt | 0 | -18 | -2
Fc1ccc(N/N=C(/c2ccccc2)c2ccccn2)cc1 | -9 | 8 | 99* | 0 | 67 | -1
Cn1cc(/C=N/n2cnc3sc4c(c3c2=O)CCCC4)c2ccccc21 | 19 | 0 | -6 | 0 | 293 | 0
O=[N+]([O-])c1ccc(O)c(/C=N/n2cnnc2)c1 | 0 | -1 | -4 | 0 | 21 | 1
CC(C)CCNC(=O)CCC(=O)NNc1nc2ccccc2c2nc(-c3ccccc3)nn12 | 16 | -10 | -9 | 0 | 16 | 0
CCn1nc(C)c(/C=C/C(=O)Nc2ccc(C)cc2C)c1C | 9 | -30 | -1 | 0 | -9 | 0
O=S(=O)(c1ccc(Cl)s1)N1CCC(Cc2ccccc2)CC1 | -1 | -12 | 97* | 0 | 5 | 0
Clc1nc(-c2ccccc2)cc(-c2ccc(Br)cc2)n1 | 69* | 0 | 0 | 0 | 0 | 1
Cc1nnc(SCC(=O)c2ccccc2)n1Cc1ccccc1 | 2 | -10 | 85* | 0 | 4 | 0
COCCn1c(SCC(=O)Nc2ccc(NC(C)=O)cc2)nc2c([nH]c3ccccc32)c1=O | 74* | 1 | 7 | 0 | 16 | ?
COc1cccc(N2CCN(c3ccc4nnc(CCC(=O)N5CCC(C)CC5)n4n3)CC2)c1 | 0 | -13 | 99* | 0 | 6 | 0
CCCCOc1ccc(CSC(CC(=O)O)C(=O)O)cc1 (stereo not given) | -10 | 14 | 20 | 0 | 2 | 0
CC1CCCCC1NC(=O)Cn1ncc2ccccc21 (stereo not given) | 2 | 31 | 97* | 0 | -9 | 1
COc1cccc(CNC(=O)C(=O)NCC2CCCN2S(=O)(=O)c2cc(C)ccc2C)c1 (stereo not given) | 0 | 14 | -5 | 0 | 10 | 0
SMILES | AHR activator | VLA-4 inh | ALR inh | Efflux pump mplx | SUMO Mot1 rescue | A1 inh
O=C(Nc1nccs1)c1ccc(-c2ccccc2Cl)o1 | 54* | 0 | -1 | 0 | 24 | -7
CCOC(=O)N1CCN(c2c(NCCN(C)Cc3ccccc3)c(=O)c2=O)CC1 | 0 | -2 | -21 | 0 | 43 | 0
Cn1nc(C(=O)NCC(=O)Nc2ccc(F)c(F)c2F)c2ccccc2c1=O | -3 | -12 | 0 | 0 | -9 | 0
N#Cc1ccc(OCC(=O)OCC(=O)Nc2ccc(N3CCOCC3)cc2)cc1 | -2 | -2 | 94* | 0 | -7 | -1
CCc1c(C)nc2ccc(Br)cc2c1Cl | 1 | 13 | -4 | 0 | -3 | 1
CC1CCc2c(sc(/N=C/c3ccco3)c2C(N)=O)C1 (stereo not given) | 3 | -5 | -2 | 0 | -3 | -4

Compound activity from PubChem BioAssay.
